Test [1] can be described thus: probe aLefty2 binding to arrayed compounds – biochemical, biotinylated probe, 635/667 nm fluorescence, primary screen (AID 1094).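 Note: score merges spot fluorescence near 667 nm with spot signal-to-noise ratio.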 To be noted: small-molecule microarray, higher = more signal.
For test [2], the system named is Noggin (protein binding on small-molecule microarray). In words: small molecules binding Noggin protein – biochemical, 635/667 nm fluorescence, primary screen (AID 1095).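 Note: score merges 667 nm feature fluorescence with signal to noise over triplicate slides.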 As to conditions: 635 nm fluorescence, higher = more signal.
Test [3] concerns the target Neurogenic locus notch homolog protein 3 (Homo sapiens) (UniProt Q9UM47). In words: small molecules binding NOTCH3 protein – biochemical, 635/667 nm fluorescence, primary screen (AID 1096). To be noted: small-molecule microarray, 635 nm fluorescence, higher = more signal.
A short description of test [4]: probe aEGFR binding to arrayed compounds – biochemical, biotinylated probe, 635/667 nm fluorescence, primary screen (AID 1097).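 Note: probe is a biotinylated anti-EGFR antibody binding compounds printed on slides; score combines fluorescence near 667 nm and signal to noise of each spot.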 To be noted: small-molecule microarray, higher = more signal.
The subject of test [5] is Plasmodium falciparum Sir2 (PF13_0152, Sir2A). In words: Plasmodium falciparum Sir2A binding compounds – biochemical, small-molecule microarray, 635 nm fluorescence, primary screen (AID 1098).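 Note: score merges spot fluorescence intensity with its signal-to-noise ratio.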 To be noted: fluorescence 635 nm, higher = more signal.
Test [6] in a line: probe aDKK1 binding to arrayed compounds – biochemical, biotinylated probe, 635/667 nm fluorescence, primary screen (AID 1099).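 Note: score merges 667nm spot fluorescence with signal to noise across triplicate slides.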 To be noted: small-molecule microarray, higher = more signal.
Test [7] can be described thus: probe aCHRDL2 binding to arrayed compounds – biochemical, biotinylated probe, 635/667 nm fluorescence, primary screen (AID 1100). To be noted: small-molecule microarray, higher = more signal.
A short description of test [8]: change in splice reporter luminescence, either direction, cell-based, HEK293, spliceosome inhibition project, primary screen (AID 1101).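 Note: HEK293 cells carrying a splicing-competent luciferase reporter gene; test concentration not given here.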 To be noted: HEK293 splicing luciferase reporter, 24 h, higher = more signal, called active from +8 up or from −8 down. A general note: In a reporter assay the amount or activity of a reporter protein is the signal.
Test [9] concerns the target Fibroblast growth factor 10 (Homo sapiens) (UniProt O15520). The test can be described thus: compounds binding fibroblast growth factor 10 – biochemical, small-molecule microarray, 635 nm fluorescence, primary screen (AID 1102). As to conditions: FGF10 binding, fluorescence 635 nm, higher = more signal.
Test [10] concerns glycogen synthase kinase-3 (GSK3A per assay name; protocol says GSK3B). In words: compounds binding glycogen synthase kinase-3 – biochemical, small-molecule microarray, 635 nm fluorescence, GSK3A, primary screen (AID 1103). Note: the record names both GSK3A and GSK3B. To be noted: fluorescence 635 nm, higher = more signal.
The target of test [11] is Epidermal growth factor receptor (Homo sapiens) (UniProt P00533). In words: compounds binding epidermal growth factor receptor – biochemical, small-molecule microarray, 635 nm fluorescence, primary screen (AID 1104).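 Note: score merges 667 nm emission intensity with spot signal to noise over triplicate slides.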 As to conditions: EGFR binding, higher = more signal.
Chain of Epidermal growth factor receptor (Homo sapiens) (P00533 whole entry, looked up): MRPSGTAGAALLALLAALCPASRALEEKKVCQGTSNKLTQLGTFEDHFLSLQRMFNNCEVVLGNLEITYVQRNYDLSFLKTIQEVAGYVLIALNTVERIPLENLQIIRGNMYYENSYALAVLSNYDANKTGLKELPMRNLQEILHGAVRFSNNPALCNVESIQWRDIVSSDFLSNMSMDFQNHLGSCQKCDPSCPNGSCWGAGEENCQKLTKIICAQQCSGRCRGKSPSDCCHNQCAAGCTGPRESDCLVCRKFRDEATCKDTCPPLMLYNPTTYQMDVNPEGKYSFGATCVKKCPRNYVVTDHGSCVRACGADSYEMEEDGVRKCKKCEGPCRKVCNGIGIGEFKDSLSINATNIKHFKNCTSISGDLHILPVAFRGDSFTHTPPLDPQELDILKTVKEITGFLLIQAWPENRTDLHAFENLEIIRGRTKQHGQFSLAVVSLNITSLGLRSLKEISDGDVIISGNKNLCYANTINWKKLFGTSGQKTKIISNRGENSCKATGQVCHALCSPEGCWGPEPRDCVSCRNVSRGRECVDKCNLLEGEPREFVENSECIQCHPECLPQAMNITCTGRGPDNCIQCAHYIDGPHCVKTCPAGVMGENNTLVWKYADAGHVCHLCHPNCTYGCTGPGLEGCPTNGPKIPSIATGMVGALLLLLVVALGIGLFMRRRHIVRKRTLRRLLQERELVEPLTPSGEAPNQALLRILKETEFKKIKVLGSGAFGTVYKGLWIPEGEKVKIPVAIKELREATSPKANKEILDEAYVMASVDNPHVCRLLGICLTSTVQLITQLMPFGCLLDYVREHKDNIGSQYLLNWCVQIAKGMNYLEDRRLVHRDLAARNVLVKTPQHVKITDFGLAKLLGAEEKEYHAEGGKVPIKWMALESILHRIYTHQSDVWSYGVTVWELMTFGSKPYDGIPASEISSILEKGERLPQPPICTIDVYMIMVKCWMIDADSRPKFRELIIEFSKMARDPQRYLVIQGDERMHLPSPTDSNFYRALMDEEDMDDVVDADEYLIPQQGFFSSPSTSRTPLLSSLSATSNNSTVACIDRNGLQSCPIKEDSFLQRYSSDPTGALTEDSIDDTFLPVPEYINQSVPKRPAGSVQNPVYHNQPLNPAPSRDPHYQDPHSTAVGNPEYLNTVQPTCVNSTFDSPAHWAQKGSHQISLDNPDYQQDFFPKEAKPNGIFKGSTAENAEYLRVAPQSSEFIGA
The target of test [12] is Follistatin-related protein 3 (Homo sapiens) (UniProt O95633). The test can be described thus: compounds binding follistatin-related protein 3 – biochemical, small-molecule microarray, 635 nm fluorescence, primary screen (AID 1105).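 Note: score merges emission near 667 nm and signal to noise per printed spot across three slides.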 To be noted: FSTL3 binding, higher = more signal.
Chain of Follistatin-related protein 3 (Homo sapiens) (O95633 whole entry, looked up): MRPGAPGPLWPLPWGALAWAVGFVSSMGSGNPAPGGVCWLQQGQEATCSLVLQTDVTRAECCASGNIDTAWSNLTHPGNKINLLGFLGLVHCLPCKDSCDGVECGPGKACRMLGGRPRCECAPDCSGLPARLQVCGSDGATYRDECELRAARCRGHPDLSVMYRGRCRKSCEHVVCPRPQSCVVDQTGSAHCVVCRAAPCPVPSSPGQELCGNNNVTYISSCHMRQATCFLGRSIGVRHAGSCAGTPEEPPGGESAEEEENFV
The target in test [13] is Dickkopf-related protein 1 (Homo sapiens) (UniProt O94907). In words: small molecules binding DKK1 protein – biochemical, small-molecule microarray, 635 nm fluorescence scan, primary screen (AID 1106).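 Note: score merges emission near 667 nm with signal to noise over three replicate slides.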 To be noted: higher = more signal.
Chain of Dickkopf-related protein 1 (Homo sapiens) (O94907 whole entry, looked up): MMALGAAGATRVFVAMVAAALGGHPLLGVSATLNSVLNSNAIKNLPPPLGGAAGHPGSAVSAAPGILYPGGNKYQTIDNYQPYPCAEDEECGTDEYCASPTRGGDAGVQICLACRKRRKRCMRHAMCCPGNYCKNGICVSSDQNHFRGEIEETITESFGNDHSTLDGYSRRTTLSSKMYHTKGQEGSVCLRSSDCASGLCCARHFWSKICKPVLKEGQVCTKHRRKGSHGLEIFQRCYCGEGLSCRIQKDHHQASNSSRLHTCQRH
For test [14], the system named is Inhibin beta A chain (activin A). The test can be described thus: small molecules binding activin A – biochemical, small-molecule microarray, 635 nm fluorescence scan, primary screen (AID 1107).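 Note: mouse activin A protein probed at 4.33 µg/mL on printed slides; score merges bound-protein fluorescence near 667 nm with spot signal-to-noise.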 To be noted: INHBA, higher = more signal.
Test [15] concerns Human papillomavirus type 1a protein E7 (residues 44-93). In words: small molecules binding HPV E7 44-93 – biochemical, small-molecule microarray, residues 44-93, 635 nm fluorescence, primary screen (AID 1108).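 Note: E7 fragment applied at 1 µg/mL in TBST for 1 h at 4 C; score combines spot fluorescence with its signal to noise ratio.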 To be noted: fluorescence 635 nm, higher = more signal.
The nature of test [16]: hepatitis C replication reporter changes, two-sided – Huh7 cells, luciferase reporter, HCV replication inhibitor project, primary screen (AID 1109).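 Note: huh7 hepatoma cells harbouring a luciferase neomycin HCV replicon reporter; luciferase luminescence as measure of HCV replicon replication; test concentration not given here.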 To be noted: Huh7 HCV replicon luciferase reporter, 48 h; higher = more signal.
Test [17] concerns the target Left-right determination factor 2 (Homo sapiens) (UniProt O00292). The test can be described thus: small molecules binding LEFTY2 protein – biochemical, small-molecule microarray, 635 nm fluorescence scan, primary screen (AID 1110). To be noted: higher = more signal.
The target of test [18] is Calmodulin-1 (Homo sapiens) (UniProt P0DP23). In words: small molecules binding calmodulin-1 with EGTA – biochemical, small-molecule microarray, Cy5-labelled CALM1, profiling panel (AID 1111).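 Note: labelled calmodulin applied in Tris saline Tween buffer holding calcium plus EGTA and DTT.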 As to conditions: Cy5-CALM1 binding fluorescence, higher = more signal.
For test [19] the target is unchanged. The test can be described thus: small molecules binding Ca-loaded calmodulin-1 – biochemical, small-molecule microarray, Cy5-labelled CALM1, plus calcium, artefact control for SMM control-protein annotation, profiling panel (AID 1112).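 Note: score merges spot fluorescence with signal to noise from triplicate slides.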 To be noted: Cy5-CALM1 binding fluorescence, higher = more signal.
The nature of test [20]: probe aWnt5a binding to arrayed compounds – biochemical, biotinylated probe, 635/667 nm fluorescence, primary screen (AID 1113).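 Note: score merges 667 nm fluorescence intensity with signal-to-noise per printed feature.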 As to conditions: small-molecule microarray, higher = more signal.

The source made the active and inactive calls.

Chain of Neurogenic locus notch homolog protein 3 (Homo sapiens) (Q9UM47 whole entry, looked up): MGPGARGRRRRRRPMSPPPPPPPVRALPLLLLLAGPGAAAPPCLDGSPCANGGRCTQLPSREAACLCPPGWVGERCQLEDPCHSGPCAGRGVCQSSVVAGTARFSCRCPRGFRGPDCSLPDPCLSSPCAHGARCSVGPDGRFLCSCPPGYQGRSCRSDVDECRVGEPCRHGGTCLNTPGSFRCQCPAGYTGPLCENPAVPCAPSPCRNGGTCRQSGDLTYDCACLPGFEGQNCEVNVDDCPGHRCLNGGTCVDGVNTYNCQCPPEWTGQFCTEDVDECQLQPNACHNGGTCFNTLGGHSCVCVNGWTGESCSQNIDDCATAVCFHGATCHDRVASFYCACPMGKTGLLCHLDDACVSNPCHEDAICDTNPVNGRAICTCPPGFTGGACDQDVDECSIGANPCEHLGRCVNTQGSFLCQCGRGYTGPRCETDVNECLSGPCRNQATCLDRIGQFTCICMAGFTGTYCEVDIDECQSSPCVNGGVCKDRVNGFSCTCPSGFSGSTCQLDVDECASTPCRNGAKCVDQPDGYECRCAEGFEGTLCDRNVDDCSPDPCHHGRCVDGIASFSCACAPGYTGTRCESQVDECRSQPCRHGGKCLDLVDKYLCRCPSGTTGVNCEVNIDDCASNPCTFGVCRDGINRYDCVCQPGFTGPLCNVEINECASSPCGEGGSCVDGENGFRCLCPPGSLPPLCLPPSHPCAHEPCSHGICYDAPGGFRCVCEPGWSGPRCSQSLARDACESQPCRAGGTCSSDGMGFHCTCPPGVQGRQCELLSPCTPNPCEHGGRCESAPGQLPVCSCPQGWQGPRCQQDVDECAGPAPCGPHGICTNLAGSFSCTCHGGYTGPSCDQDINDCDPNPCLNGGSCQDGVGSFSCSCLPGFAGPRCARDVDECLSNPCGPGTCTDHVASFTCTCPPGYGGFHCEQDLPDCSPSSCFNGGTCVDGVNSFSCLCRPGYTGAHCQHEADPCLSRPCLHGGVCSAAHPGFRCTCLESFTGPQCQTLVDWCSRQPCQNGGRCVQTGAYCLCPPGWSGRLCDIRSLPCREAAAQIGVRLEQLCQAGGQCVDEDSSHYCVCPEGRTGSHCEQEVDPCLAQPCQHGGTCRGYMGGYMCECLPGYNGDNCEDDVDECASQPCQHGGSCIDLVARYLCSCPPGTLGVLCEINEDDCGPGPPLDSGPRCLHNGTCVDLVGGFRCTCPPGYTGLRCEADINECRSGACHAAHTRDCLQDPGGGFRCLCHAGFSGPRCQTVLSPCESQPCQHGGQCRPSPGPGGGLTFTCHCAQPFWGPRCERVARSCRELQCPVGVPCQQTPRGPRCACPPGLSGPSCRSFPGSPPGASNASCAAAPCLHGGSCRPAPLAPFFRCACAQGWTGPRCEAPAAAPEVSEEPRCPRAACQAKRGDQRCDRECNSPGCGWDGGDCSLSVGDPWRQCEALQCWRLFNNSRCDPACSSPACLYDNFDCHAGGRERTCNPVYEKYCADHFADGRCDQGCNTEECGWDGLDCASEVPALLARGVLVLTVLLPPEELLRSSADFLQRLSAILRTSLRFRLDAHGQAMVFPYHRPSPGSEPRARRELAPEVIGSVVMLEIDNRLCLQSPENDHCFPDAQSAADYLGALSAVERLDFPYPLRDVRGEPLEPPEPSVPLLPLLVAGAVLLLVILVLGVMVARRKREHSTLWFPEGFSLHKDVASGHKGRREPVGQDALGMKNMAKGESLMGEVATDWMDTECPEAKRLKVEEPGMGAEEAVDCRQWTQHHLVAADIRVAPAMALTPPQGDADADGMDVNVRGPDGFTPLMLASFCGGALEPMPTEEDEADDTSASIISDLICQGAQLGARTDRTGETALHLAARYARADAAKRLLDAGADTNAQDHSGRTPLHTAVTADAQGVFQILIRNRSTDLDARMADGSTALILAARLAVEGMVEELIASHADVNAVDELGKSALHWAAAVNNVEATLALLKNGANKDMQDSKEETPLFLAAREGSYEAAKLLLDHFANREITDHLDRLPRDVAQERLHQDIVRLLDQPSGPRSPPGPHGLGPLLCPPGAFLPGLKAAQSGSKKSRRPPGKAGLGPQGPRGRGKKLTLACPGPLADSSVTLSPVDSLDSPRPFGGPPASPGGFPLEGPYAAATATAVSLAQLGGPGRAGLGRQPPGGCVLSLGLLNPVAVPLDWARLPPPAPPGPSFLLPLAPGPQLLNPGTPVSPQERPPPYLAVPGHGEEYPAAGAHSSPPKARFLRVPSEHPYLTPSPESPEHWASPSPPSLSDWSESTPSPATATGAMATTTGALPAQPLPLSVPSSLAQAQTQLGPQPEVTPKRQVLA
Chain of Fibroblast growth factor 10 (Homo sapiens) (O15520 whole entry, looked up): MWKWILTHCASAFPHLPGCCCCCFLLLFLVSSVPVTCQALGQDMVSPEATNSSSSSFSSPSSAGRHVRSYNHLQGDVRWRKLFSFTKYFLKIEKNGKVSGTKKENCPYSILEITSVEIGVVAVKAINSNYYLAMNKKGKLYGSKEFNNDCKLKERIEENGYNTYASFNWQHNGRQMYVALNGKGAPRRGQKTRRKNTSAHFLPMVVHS
Chain of Left-right determination factor 2 (Homo sapiens) (O00292 whole entry, looked up): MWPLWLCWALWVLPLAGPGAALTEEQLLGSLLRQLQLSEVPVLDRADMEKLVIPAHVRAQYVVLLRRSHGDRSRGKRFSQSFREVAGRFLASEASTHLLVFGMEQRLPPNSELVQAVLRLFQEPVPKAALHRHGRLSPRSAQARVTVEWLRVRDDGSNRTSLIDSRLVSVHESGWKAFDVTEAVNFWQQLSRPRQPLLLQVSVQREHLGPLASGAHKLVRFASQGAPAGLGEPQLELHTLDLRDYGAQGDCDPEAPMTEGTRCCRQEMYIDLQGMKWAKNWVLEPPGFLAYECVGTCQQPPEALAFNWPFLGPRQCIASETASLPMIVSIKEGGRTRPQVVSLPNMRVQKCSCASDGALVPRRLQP

Turning to `C#CCN1C(C(=O)OCC)OC[C@H]1c1ccccc1` (stereo not given in full), the composite z-score in [1] is -0.205; in test [2], 0.671; in test [3], 0.804; in [4], -0.109; in test [5], 0.312; in [6] it was 0.461. Moreover, the composite z-score was -0.502 in test [7]; 0.388 in test [9]; -0.0229 in test [10]; 0.421 in test [11]; 0.901 in test [12]; 0.428 in test [13]. Moreover, the composite z-score in test [14] is -0.352; in [15], 1.35; in [17], 0.677; in test [18], -0.128; in test [19], -0.605; in test [20], -0.175. Also, the figures for the z-score in test [8] and in [16] were -0.577 (inactive) and -0.354, respectively.

Regarding `COCCOC(=O)N1C(=O)[C@@]2(c3cc(C#CCNC(N)=O)ccc31)[C@H](c1ccccc1OCCO)N1[C@H](c3ccccc3)[C@H](c3ccccc3)OC(=O)[C@H]1[C@@H]2C(=O)Nc1nc2ccccc2s1`, the composite z-score is 0.136 in test [1]; 0.345 in [2]; 0.799 in test [3]; -0.0732 in [4]; 0.852 in [5]; 0.868 in [6]. Further, the composite z-score in [7] was found to be 1.13; in test [9], 0.141; in test [10] it was 0.218; in [11] it was 0.135; in test [12], 0.572; in [13], 0.505. The composite z-score in [14] was 0.887; in [15], 0.872; in test [17], 0.163; in [18] it was 1.58; in test [19], 1.14; in test [20] it was -0.0758. Also, the z-score in [8] was -0.349 (inactive); in [16] it was 0.048.

Turning to `O=c1n(-c2ccccc2)c(=O)n2n1CC(COc1ccccc1)=C1[C@@H](CCc3ccccc3)OB(O)C[C@@H]12`, the composite z-score in test [1] was -0.133; in [2], 0.814; in test [3] it was 1.03; in test [4], 0.0209; in [5], 0.812; in test [6], -0.178. Further, the composite z-score in test [7] is -0.482; in test [9], 1.02; in test [10], 0.59; in [11] it was 0.235; in [12] it was 0.728; in test [13], 0.488. For the same molecule, the composite z-score in test [14] was 0.0187; in test [15] it was 0.398; in [17], 0.41; in test [18], 0.0534; in test [19], 0.205; in test [20], 0.0181. The values for the z-score in [8] and in [16] were -1.14 (inactive) and -1.91, respectively.

On to `C[C@@H](OCc1ccccc1)C1NC(=O)[C@@]23C(=O)N[C@@H](Cc4ccccc4)C2[C@H](C)[C@@]2(C)O[C@H]2C3/C=C/C/C=C\CNC(=O)[C@@H]2CCCN2C1=O` (stereo not given in full), for which the composite z-score in [1] is -0.0901; in test [2], -0.315; in [3], -0.665; in test [4] it was -0.209; in [5], -0.381; in test [6] it was -0.308. Besides, the composite z-score was -0.39 in [7]; 0.097 in test [9]; -0.616 in test [10]; -0.324 in test [11]; 0.819 in [12]; 0.34 in test [13]. Moreover, the composite z-score in test [14] is 1.75; in test [15], -2.3; in test [17], -0.0437; in [18], -1.46; in test [19], -1.23; in [20], -0.197. In addition, the z-score in test [8] is 0.253 (inactive); in test [16], -1.06.

Consider `COCCCNC(=O)[C@@]1(CCS(=O)(=O)c2ccccc2)N=C(c2ccc(OCCCO)cc2)O[C@H]1c1ccccc1CN=[N+]=[N-]`, for which the composite z-score in test [1] came to 0.568; in [2] it was 1.9; in test [3], 1.07; in test [4], 0.242; in test [5], 1.14; in test [6] it was 1.17. Also, the composite z-score came to 1.12 in test [7]; 1.14 in test [9]; 1.31 in test [10]; 0.184 in [11]; 0.847 in test [12]; 0.245 in test [13]. The composite z-score in [14] is 1.22; in test [15], 1.13; in [17] it was 0.266; in [18], 2.02; in [19], 0.986; in test [20], 0.183. Also, the z-score in test [8] is -0.594 (inactive); in test [16], -2.04.

With `C#CCOc1ccc(C[C@H]2C(=O)O[C@H](Cc3ccccc3)[C@H](/C=C/C3CC3)N2CC#C)cc1`, the composite z-score in [1] is -0.139; in [2], -0.493; in test [3], -1.74; in test [4] it was -0.206; in test [5], 1.32; in test [6], -0.162. In addition, the composite z-score in [7] is -0.0338; in [9], -0.425; in [10] it was -0.526; in [11] it was -0.925; in test [12], -0.566; in [13], -0.175. Moreover, the composite z-score in [14] is 0.809; in [15], -0.462; in test [17] it was -0.36; in test [18] it was -0.491; in [19], -0.685; in test [20] it was -0.176. In addition, the values for the z-score in test [8] and in [16] were -1.18 (inactive) and -2.14, respectively.

Turning to `C=C1C=C(Br)C2(OCCCO2)[C@H]2OC12` (stereo not given in full), the composite z-score in test [1] is -0.116; in test [2] it was 0.104; in [3], 0.0347; in [4], -0.076; in test [5], 0.313; in test [6], -0.118. Further, the composite z-score was -0.533 in test [7]; 0.125 in test [9]; 0.259 in [10]; 0.442 in test [11]; 0.322 in [12]; 0.536 in test [13]. The composite z-score is 0.831 in test [14]; -0.524 in [15]; 0.333 in test [17]; -0.367 in [18]; -0.755 in test [19]; -0.176 in [20]. Also, the figures for the z-score in test [8] and in [16] were -0.0861 (inactive) and 1.38, respectively.

Regarding `C=C(/C(=C/C[C@H](OC(=O)c1ccncc1)c1cccc(OCCO)c1)c1cc(C(=O)OC)ccc1OC)C(C)C`, the composite z-score in test [1] was -0.192; in test [2] it was 0.126; in test [3], 0.436; in test [4], -0.112; in test [5], 0.903; in test [6] it was 0.235. For the same molecule, the composite z-score in [7] was 0.569; in test [9] it was 0.493; in test [10], -0.129; in [11], -0.763; in [12], -0.127; in test [13], -0.227. The composite z-score in test [14] is 0.639; in test [15] it was 0.0251; in test [17], -0.107; in test [18], -0.193; in test [19], -0.808; in test [20], -0.169. Also, the results for the z-score in test [8] and in [16] were -1.63 (inactive) and -1.86, respectively.

Consider `CC(C)N1CC=CC23O[C@@H]4/C=C\CCCOC(=O)C4[C@H]2C(=O)N(CCCO)[C@@H]3C1=O` (stereo not given in full), for which the composite z-score in test [1] is -0.221; in test [2], -1.17; in test [3], 0.0751; in [4], -0.285; in test [5], 2.12; in test [6], -0.201. Further, the composite z-score was 0.787 in test [7]; -0.352 in [9]; -0.762 in [10]; -1.64 in [11]; -1.07 in test [12]; -1 in test [13]. Besides, the composite z-score in test [14] is 0.967; in [15], -0.0197; in test [17], -1.83; in [18], -0.311; in test [19], 0.412; in test [20], -0.14. Moreover, the z-score was 0.073 (inactive) in test [8] and -0.597 in test [16].

Source of the values: PubChem BioAssay.
